{
  "source": "PubChem BioAssay (Tox21)",
  "note": "The source made the active and inactive calls. The call rests on the fitted dose curve.",
  "data": [
    {"target": "Thyrotropin-releasing hormone receptor (Homo sapiens) (UniProt P34981)", "sequence (P34981 whole entry, looked up)": "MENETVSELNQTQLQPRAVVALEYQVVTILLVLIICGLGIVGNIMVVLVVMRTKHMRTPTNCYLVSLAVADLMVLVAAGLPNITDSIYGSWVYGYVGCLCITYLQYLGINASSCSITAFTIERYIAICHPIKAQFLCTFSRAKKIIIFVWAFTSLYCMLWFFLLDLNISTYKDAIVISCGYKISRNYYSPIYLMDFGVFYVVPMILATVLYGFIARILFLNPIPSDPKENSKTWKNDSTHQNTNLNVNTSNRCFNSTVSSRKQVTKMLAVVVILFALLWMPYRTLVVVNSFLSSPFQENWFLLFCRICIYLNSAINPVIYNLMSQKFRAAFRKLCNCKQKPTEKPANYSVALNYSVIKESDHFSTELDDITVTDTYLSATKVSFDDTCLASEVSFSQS", "test": "qHTS assay to identify small molecule agonists of the thyrotropin-releasing hormone receptor (TRHR) signaling pathway (AID 1346891);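 further: HEK293 cells expressing TRHR with calcium dye readout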", "settings": "TRHR-HEK293 calcium fluorescence, agonist mode; series mostly up to 57.6 µM", "source_text": "National Center for Advancing Translational Sciences [NCATS] NIH Chemical Genomics Center [NCGC] U.S. Environmental Protection Agency [EPA] National Institutes of Environmental Health Sciences [NIEHS] National Toxicology Program [NTP] Assay overview: Thyrotropin-releasing hormone (TRH) receptor (TRHR) is a G-protein-coupled receptor which binds the tripeptide thyrotropin releasing hormone. TRHR is found in the brain and, when bound by TRH, acts (through phospholipase C) to increase intracellular inositol trisphosphate. It plays a crucial role in the anterior pituitary where it controls the synthesis and secretion of thyroid stimulating hormone and prolactin. The TRHR-Hek293 assay is a cell-based assay, and it has the potential to screen G protein-coupled receptors. A compound/drug can either activate (agonist) or suppress (antagonist) GPCRs that can be monitored by levels of intracellular calcium. Using this assay, the Tox21 10K compound library was screened to identify potential TRHR agonists.\nAssay Protocol Summary: The TRHR-Hek293 cells were dispensed at 1500cells/4uL/well in 1536-well black-clear bottom plates using a Multidrop dispenser. After the assay plates were incubated at a 37 C/5% CO2 incubator for 18 hours, 4 uL of Dye-Loading Solution was added to each well. The plates were incubated at 37 C for 2 hours. For agonist mode, 23 nL of compounds dissolved in DMSO, positive controls or DMSO only was transferred to the assay plate by a pin tool. The fluorescence intensity in the plates was measured using FDSS 7000EX kinetic plate reader for 3 min at 1 sec intervals. Each test compound was measured at 15 concentrations and in triplicates.", "values": [
      {"smiles": "COc1ccc(C)cc1N", "outcome": "inactive"},
      {"smiles": "CN1C(=O)CC[C@H]1c1cccnc1", "outcome": "inactive"},
      {"smiles": "NC(=S)NNC(N)=S", "outcome": "inactive"},
      {"smiles": "O=C1CCCC1", "outcome": "inactive"},
      {"smiles": "CN(C)c1ccc(O)c2c1C[C@H]1C[C@H]3[C@H](N(C)C)C(=O)C(C(N)=O)=C(O)[C@@]3(O)C(=O)C1=C2O", "outcome": "inactive"},
      {"smiles": "CN(C)CCOC(=O)COc1ccc(Cl)cc1", "outcome": "inactive"},
      {"smiles": "CC(C)OP(=O)(CP(=O)(OC(C)C)OC(C)C)OC(C)C", "outcome": "inactive"},
      {"smiles": "CC(CCO)CC(C)(C)C", "note": "(stereo not given)", "outcome": "inactive"},
      {"smiles": "CCc1ccccc1CC", "outcome": "inactive"},
      {"smiles": "CC(=O)OCc1ccccc1", "outcome": "inactive"},
      {"smiles": "NCCNCCN", "outcome": "inactive"},
      {"smiles": "C=CC[N+](C)(C)CC=C", "outcome": "inactive"},
      {"smiles": "O=S(=O)(O)c1ccc(N=Nc2c(O)ccc3cc(S(=O)(=O)O)ccc23)cc1", "outcome": "inactive"},
      {"smiles": "CC(O)CC(C)(C)O", "note": "(stereo not given)", "outcome": "inactive"},
      {"smiles": "CCCCCC(=O)O", "outcome": "inactive"},
      {"smiles": "Nc1nc(N)nc(-c2ccccc2)n1", "outcome": "inactive"},
      {"smiles": "NCCCCCCN", "outcome": "inactive"},
      {"smiles": "CCCCCCCC=O", "outcome": "inactive"},
      {"smiles": "COc1ccc(OC)cc1", "outcome": "inactive"},
      {"smiles": "OC1C(O)C(O)C(O)C(O)C1O", "note": "(stereo not given)", "outcome": "inactive"},
      {"smiles": "CC(C)CCCCCCCOC(=O)CCCCC(=O)OCCCCCCCC(C)C", "outcome": "inactive"},
      {"smiles": "COc1cc(OC)c(C(=O)CCCN2CCCC2)c(OC)c1", "outcome": "inactive"},
      {"smiles": "Cc1ccc([N+](=O)[O-])cc1S(=O)(=O)O", "outcome": "inactive"},
      {"smiles": "CC(CCl)OP(=O)(OC(C)CCl)OC(C)CCl", "note": "(stereo not given)", "outcome": "inactive"},
      {"smiles": "CCCCCCCO", "outcome": "inactive"},
      {"smiles": "O=C(O)Cn1c(=O)n(Cc2ccc(Br)cc2F)c(=O)c2ccc(Cl)cc21", "outcome": "inactive"},
      {"smiles": "CC(=O)CCC=C(C)C", "outcome": "inactive"},
      {"smiles": "CC(C)(Oc1ccc(CCNC(=O)c2ccc(Cl)cc2)cc1)C(=O)O", "outcome": "inactive"},
      {"smiles": "Clc1ccccn1", "outcome": "inactive"},
      {"smiles": "CC(=O)CC(C)(C)O", "outcome": "inactive"},
      {"smiles": "CSc1ccc(Cl)cc1", "outcome": "inactive"},
      {"smiles": "CC(=O)OCCOC(C)=O", "outcome": "inactive"},
      {"smiles": "CCCCCCCCCCCCCCCCO", "outcome": "inactive"},
      {"smiles": "CCCCCCCCCCN", "outcome": "inactive"},
      {"smiles": "C=C(C)CNCC", "outcome": "inactive"},
      {"smiles": "CC1(C)NC(=O)NC1=O", "outcome": "inactive"},
      {"smiles": "C=Cc1ccc(C)cc1", "outcome": "inactive"},
      {"smiles": "OCc1cccc(Oc2ccccc2)c1", "outcome": "inactive"},
      {"smiles": "O=C(O)/C=C/C(=O)O", "outcome": "inactive"},
      {"smiles": "O=S(=O)(O)c1ccccc1", "outcome": "inactive"}
    ]}
  ]
}
